# Screen size: about 39,000 compounds; about 3,300 (8.5%) were called active. The list comes from a sample in which actives are over-represented; it also holds similar structures and randomly drawn compounds.
# System: HepG2
# Assay: cytotoxicity call (relative viability < 0.9)
# Conditions: 10 µM
row,Structure (SMILES),cytotoxicity call
1,C[C@H](CO)N1C[C@H](C)[C@@H](CN(C)C(=O)C2CCCCC2)Oc2cc(C#Cc3ccncc3)ccc2S1(=O)=O,active
2,O=C(CCCCCNC(=O)OCc1ccc(CO[C@H]2C[C@@H](c3coc4ccccc4c3=O)C=C(C(=O)N3CCN(Cc4ccccc4)CC3)O2)cc1)NO,inactive
3,Cc1ccc(S(=O)(=O)N2C[C@@H](O)COC[C@H]3O[C@H](CC(=O)NCc4ccc5c(c4)OCO5)CC[C@@H]32)cc1,inactive
4,CC(C)(C)NC(=O)N1CCC(CN)CC1,inactive
5,C[C@@H]1CN([C@H](C)CO)C(=O)Cc2cc(NC(=O)Nc3cccc4ccccc34)ccc2O[C@H]1CN(C)Cc1ccncc1,inactive
6,C[C@@H]1CN([C@H](C)CO)C(=O)c2cccc(NS(C)(=O)=O)c2O[C@H]1CN(C)C(=O)Nc1ccc(F)cc1,inactive
7,COCCOC(=O)N1C(=O)[C@@]2(c3ccccc31)[C@H](c1ccc(O)cc1)N1[C@H](c3ccccc3)[C@H](c3ccccc3)OC(=O)[C@H]1[C@@H]2C(=O)N1CCc2cc(OC)c(OC)cc2C1,inactive
8,Cc1nc2ccc([N+](=O)[O-])cc2s1,inactive
9,COc1ccc(CN(C)C[C@@H]2OCCCC[C@@H](C)Oc3ccc(NC(=O)Nc4ccc5c(c4)OCO5)cc3C(=O)N([C@@H](C)CO)C[C@H]2C)cc1,active
10,C[C@@H]1CCCCO[C@@H](CN(C)C(=O)Nc2cccc3ccccc23)[C@H](C)CN([C@@H](C)CO)C(=O)c2cc(NC(=O)Nc3cccc4ccccc34)ccc2O1,active
11,C[C@H]1CN([C@@H](C)CO)C(=O)Cc2cc(NC(=O)Nc3cccc4ccccc34)ccc2O[C@@H]1CN(C)Cc1ccncc1,inactive
12,COCC(=O)N1CC[C@]2(CC1)CN(Cc1ccc3c(c1)OCO3)[C@@H](CO)c1c2c2ccc(cc2n1C)OC,inactive
13,C[C@H]1CCCCO[C@@H](CN(C)S(=O)(=O)c2ccc(Cl)cc2)[C@@H](C)CN([C@@H](C)CO)C(=O)c2cc(NS(=O)(=O)c3ccc(Cl)cc3)ccc2O1,inactive
14,C[C@@H]1CN([C@@H](C)CO)C(=O)Cc2cc(NC(=O)Cc3cn(C)c4ccccc34)ccc2O[C@@H]1CN(C)Cc1ccc(Oc2ccccc2)cc1,active
15,CCNC1CC(N)C(OC2OC(CN)=CCC2N)C(O)C1OC1OCC(C)(O)C(NC)C1O.O=S(=O)(O)O.O=S(=O)(O)O (stereo not drawn),inactive
16,C[C@H](N)C(=O)N[C@@]1(C(=O)O)C[C@@H](Sc2nnc[nH]2)[C@H]2[C@H](C(=O)O)[C@H]21,inactive
17,C[C@@H]1CN([C@H](C)CO)C(=O)c2cc(NC(=O)Cn3cnnn3)ccc2O[C@@H]1CN(C)CC1CC1,inactive
18,C[C@H]1CN([C@@H](C)CO)C(=O)c2cc(NS(=O)(=O)c3cn(C)cn3)ccc2O[C@@H]1CN(C)S(=O)(=O)c1ccc(F)cc1,inactive
19,C[C@H]1CCCCO[C@H](CN(C)Cc2ccccc2)[C@@H](C)CN([C@@H](C)CO)C(=O)c2cc(NC(=O)Nc3ccccc3)ccc2O1,inactive
20,CO[C@H]1CN(C)C(=O)c2cc(NC(=O)C3CCOCC3)ccc2OC[C@@H](C)N(Cc2cccnc2)C[C@@H]1C,inactive
21,C[C@H](CO)N1C[C@H](C)[C@@H](CN(C)S(=O)(=O)c2cn(C)cn2)Oc2ccc(NS(=O)(=O)c3cn(C)cn3)cc2C1=O,inactive
22,C[C@@H]1CN([C@H](C)CO)C(=O)c2cc(NC(=O)Nc3ccc4c(c3)OCO4)ccc2O[C@H]1CN(C)Cc1ccc(-c2ccccc2)cc1,active

row,Structure (SMILES),cytotoxicity call
1,C[C@@H]1CCCCO[C@H](CN(C)Cc2ccc(C(F)(F)F)cc2)[C@@H](C)CN([C@@H](C)CO)C(=O)c2cc(NS(=O)(=O)c3ccc(Cl)cc3)ccc2O1,active
2,C[C@H](CO)N1C[C@H](C)[C@@H](CN(C)Cc2ccc(C(F)(F)F)cc2)Oc2c(NS(=O)(=O)c3ccc(Cl)cc3)cccc2C1=O,inactive
3,COC(=O)[C@H](Cc1ccccc1)N1CC(/C=C/C2CC2)=C[C@@H]1[C@@H](O)CCn1cc(-c2ccc(C(=O)NO)cc2)nn1,inactive
4,C[C@H]1CN([C@@H](C)CO)C(=O)c2cc(NC(=O)CCN3CCOCC3)ccc2O[C@@H]1CN(C)CC1CCCCC1,inactive
5,Cc1ccc(S(=O)(=O)N(C)C[C@@H]2Oc3ccc(NS(=O)(=O)c4ccccc4)cc3C(=O)N([C@H](C)CO)C[C@@H]2C)cc1,inactive
6,C[C@@H]1CCCCO[C@H](CN(C)CC2CC2)[C@@H](C)CN([C@H](C)CO)C(=O)c2cc(NC(=O)Cc3ccccc3)ccc2O1,inactive
7,O=C(O[C@@H]1Cc2c(O)cc(O)cc2O[C@@H]1c1cc(O)c(O)c(O)c1-c1c([C@H]2Oc3cc(O)cc(O)c3C[C@H]2O)cc(O)c(O)c1O)c1cc(O)c(O)c(O)c1,inactive
8,Cc1noc(C)c1S(=O)(=O)Nc1ccc2c(c1)C(=O)N([C@H](C)CO)C[C@@H](C)[C@@H](CN(C)S(=O)(=O)c1cn(C)cn1)OCCCC[C@@H](C)O2,inactive
9,NCc1ccc(-c2nc3ccccc3o2)cc1,inactive
10,C[C@H](CO)N1C[C@H](C)[C@H](CN(C)Cc2ccc(C(=O)Nc3ccccc3N)cc2)Oc2c(NS(C)(=O)=O)cccc2C1=O,inactive
11,Cc1cccc(-c2nc3ccccc3n2CCC(C)C)c1,inactive
12,C[C@H](CO)N1C[C@H](C)[C@H](CN(C)C(=O)Nc2cccc(C(F)(F)F)c2)OCc2ccccc2-c2ccccc2C1=O,inactive
13,CC(C)NC(=O)N(C)C[C@H]1Oc2c(NS(=O)(=O)c3ccc(F)cc3)cccc2C(=O)N([C@H](C)CO)C[C@H]1C,inactive
14,COc1ccc(S(=O)(=O)Nc2cccc3c2O[C@H](CN(C)S(=O)(=O)c2ccccc2)[C@@H](C)CN([C@H](C)CO)C3=O)cc1,inactive
15,COc1ccc2c3c(n(c2c1)C)[C@@H](CO)N(C[C@]13CN(C1)S(=O)(=O)c1ccc(cc1)C)S(=O)(=O)c1ccc(cc1)C,inactive
16,C[C@@H](N)C(=O)OC(C)(C)Cc1ccc(Cl)cc1,inactive
17,COc1ccc(S(=O)(=O)Nc2ccc3c(c2)CC(=O)N([C@H](C)CO)C[C@@H](C)[C@H](CN(C)Cc2ccc(-c4ccccc4)cc2)O3)cc1,active
18,Cc1ccc(S(=O)(=O)Nc2ccc3c(c2)C(=O)N([C@H](C)CO)C[C@@H](C)[C@@H](CN(C)S(=O)(=O)c2ccc(Cl)cc2)OCCCC[C@@H](C)O3)cc1,inactive
19,CC(N)(Cc1cccc(O)c1)C(=O)O (stereo not drawn),inactive
20,COC(=O)[C@H]1[C@H](CO)[C@H]2Cn3c(cccc3=O)[C@H]2N1C(=O)C1CC1,inactive
21,CO[C@H](C(=O)[C@@H](O)[C@@H](C)O)[C@H]1Cc2cc3cc(O[C@H]4C[C@@H](O[C@H]5C[C@@H](O)[C@@H](O)[C@@H](C)O5)[C@@H](O)[C@@H](C)O4)c(C)c(O)c3c(O)c2C(=O)[C@@H]1O[C@H]1C[C@@H](O[C@H]2C[C@@H](O[C@H]3C[C@@](C)(O)[C@@H](O)[C@@H](C)O3)[C@@H](O)[C@@H](C)O2)[C@@H](O)[C@@H](C)O1,active

# From the antibiotic and cytotoxicity screens of Wong et al. (2023)
